# Results: ChEMBL document CHEMBL4513146, “CO-ADD screening of Karazin Kharkiv National University (Ukraine) compounds”
# Potency and affinity values are given separately.
# Experiments:
# [1] = tested on: Klebsiella pneumoniae; details: Concentration 32 ug.mL-1;; ASSAY_TEST Inhibition of Bacterial Growth; detection method Absorption (OD600); MEDIA CAMHB; plate type 384well; NBS; CORNING #3640; time 18 hr
# [2] = tested on: Candida albicans; details: Concentration 32 ug.mL-1; ASSAY_TEST Inhibition of Fungal Growth; detection method Absorption (OD530)
# [3] = tested on: Cryptococcus neoformans; details: Concentration 32 ug.mL-1; ASSAY_TEST Inhibition of Fungal Growth; detection method Resazurin; Absorption (OD600-OD570); plate type 384well; NBS; CORNING #3640
SMILES,Inhibition [1] [%],Inhibition [2] [%],Inhibition [3] [%]
Cc1cc(NC(=O)Cn2c(=O)c3nnc(C(C)C)n3c3ccccc32)ccc1Br,7.01,3.1,-11.52
Cc1cc(Br)ccc1NC(=O)Cn1nc2c(Sc3ccccc3)nccn2c1=O,5.06,6.68,-7.39
Cc1ccccc1N1CCN(c2nccn3c(=O)n(CC(=O)Nc4cccc(C(C)C)c4)nc23)CC1,0.34,19.66,-7.69
Cc1ccc(C)c(Cn2nc3c(=O)n(-c4ccc(C)c(C)c4)ccn3c2=O)c1,6.6,1.95,-10.52
COc1cc(NC(=O)Cn2nc3c(Oc4ccccc4)nccn3c2=O)cc(OC)c1,11.9,-1.97,-7.5
Cc1c(Cl)cccc1-n1ccn2c(=O)n(Cc3ccc(F)cc3)nc2c1=O,-1.56,6.3,-16.32
COc1cccc(Oc2nccn3c(=O)n(CC(=O)Nc4cccc(Br)c4)nc23)c1,6.87,0.25,-8.58
CCOC(=O)c1ccc(NC(=O)Cn2nc3c4cc(-c5ccc(C)cc5)nn4ccn3c2=O)cc1,-1.86,7.19,-28.56
Cc1ccc(-n2ccn3c(=O)n(Cc4ccccc4)nc3c2=O)cc1C,-0.96,0.88,-10.01
COc1ccccc1-n1ccn2c(SCC(=O)N3CCN(c4ccccc4F)CC3)nnc2c1=O,14.09,3.15,-10.82
COc1ccccc1CNC(=O)Cn1nc2c(N3CCC(C)CC3)nccn2c1=O,13.15,4.39,-8.45
Cc1ccc(C)c(S(=O)(=O)Nc2ccc3nncn3n2)c1,4.11,0.56,-3.83
Cc1cccc(C)c1NC(=O)Cn1nc2c3c4c(sc3ncn2c1=O)CCCC4,12.26,11.56,-19.68
CCOc1ccc(N(Cc2ccc(F)cc2)S(=O)(=O)c2ccc3nncn3c2)cc1,4.23,3.15,-3.72
CCOc1ccccc1NC(=O)Cn1c(=O)c2nnc(C(C)C)n2c2ccccc21,4.41,1.06,-2.8
COc1cccc(Cn2nc3n(CCC(=O)NC4CCCCC4)c(=O)c4ccccc4n3c2=O)c1,9.79,5.45,-13.5
COC(=O)c1ccc(NC(=O)CSc2nnc3c4cc(-c5ccc(OC)cc5)nn4ccn23)cc1,13.79,0.37,-25.69
Cc1cc2nn(CC(=O)N3CCCC3)c(=O)n2c(Nc2ccc(C)c(F)c2)n1,9.72,0.7,-5.41
COc1ccc(NC(=O)Cn2nc3c4cc(-c5cc(C)ccc5C)nn4ccn3c2=O)c(OC)c1,9.51,3.64,-9.3
COc1cc(NC(=O)Cn2nc3ccc(-c4ccc(C)c(C)c4)nn3c2=O)cc(OC)c1,2.14,14.91,-15.3
CC(C)CCn1c(=O)c2sccc2n2c(=O)n(CCOc3ccccc3)nc12,15.26,12.41,-11.28
COc1ccc(Cl)cc1NC(=O)Cn1nc2c(Sc3ccc(C)cc3C)nccn2c1=O,5.33,2.63,-21.72
O=c1c2sccc2n2c(SCc3cccc(C(F)(F)F)c3)nnc2n1Cc1ccc(F)cc1,10.74,2.55,-25.66
CC(C)NC(=O)CSc1nnc2c(=O)n(Cc3ccc(F)cc3)ccn12,4.17,2.95,-22.73
O=C(Cn1nc2c(N3CCOCC3)nccn2c1=O)Nc1ccccc1Br,13.49,4.41,-7.57

SMILES,Inhibition [1] [%],Inhibition [2] [%],Inhibition [3] [%]
CCOC(=O)c1ccc(NC(=O)Cn2nc3c4cc(-c5ccc(Cl)cc5)nn4ccn3c2=O)cc1,8.16,4.56,-16.17
COc1cccc(CNC(=O)CSc2nnc3c(=O)n(-c4ccc(F)cc4)ccn23)c1OC,1.04,2.96,-5.56
CCOc1ccc(NC(=O)Cn2nc3ccc(-c4ccc(C)c(C)c4)nn3c2=O)cc1,4.27,1.39,-10.52
Cc1cccc(CN(c2cccc(Cl)c2)S(=O)(=O)c2cccn3c(C)nnc23)c1,-0.09,1.52,-9.64
CCc1cccc(NC(=O)CSc2nnc3c(=O)n(-c4ccccc4)ccn23)c1,3.17,8.67,-15.51
CCCn1c(=O)c2ccc(C(=O)NC3CCCCC3)cc2n2c(=O)n(CC#N)nc12,5.71,1.88,-10.2
COc1ccc(-c2cc3c4nnc(CCC(=O)NCc5ccc6c(c5)OCO6)n4ccn3n2)cc1,9.82,3.53,-3.36
O=C(Cn1nc2c3cc(-c4ccc(Cl)cc4)nn3ccn2c1=O)Nc1ccc(F)cc1,10.41,1.82,-10.24
COc1cccc(NC(=O)Cn2nc3c(=O)n(-c4ccc(Br)cc4)ccn3c2=O)c1,6.98,1.08,-6.3
COc1cccc(-n2ccn3c(SCc4cccc(C)c4)nnc3c2=O)c1,11.77,3.62,-12.18
O=C(Cn1nc2c(N3CCOCC3)nccn2c1=O)Nc1ccc(Cl)cc1F,19.61,2.13,-2.72
CCc1ccc(NC(=O)Cn2nc3ccc(SC4CCCCC4)nn3c2=O)cc1,3.55,2.46,-12.68
Cc1cc2nn(CC(=O)Nc3ccccc3)c(=O)n2c(Nc2ccc(C)c(F)c2)n1,9.53,4.54,-5.9
COc1ccc(CN(c2ccc(F)cc2)S(=O)(=O)c2cccn3c(C)nnc23)cc1,13.21,1.16,-6.38
N#Cc1cccc(NC(=O)CSc2nnc3c4cc(-c5ccc(F)cc5)nn4ccn23)c1,16.47,16.76,-30.63
COc1cc(NC(=O)Cn2nc3c(Sc4cccc(F)c4)nccn3c2=O)cc(OC)c1,4.9,1.46,-6.36
CCc1ccc(N(Cc2cccc(Cl)c2)S(=O)(=O)c2cccn3c(C)nnc23)cc1,7.34,9.1,-5.8
Cc1cc(C)cc(Nc2nc(C)cc3nn(CC(=O)Nc4ccccc4)c(=O)n23)c1,9.53,4.6,-8.58
O=S(=O)(c1ccc2nncn2c1)N(Cc1cc(F)cc(F)c1)c1ccc(F)cc1,7.07,0.51,-5.99
COc1ccc(OC)c(NC(=O)Cn2nc3c4cc(-c5ccc(C)c(C)c5)nn4ccn3c2=O)c1,5.66,5.32,-22.06
Cc1ccc(F)cc1NC(=O)CSc1nc2ccccc2n2c(C(C)C)nnc12,9.62,0.82,-18.14
O=C(CSc1nnc2c3cc(-c4ccccc4)nn3ccn12)NCc1ccccc1Cl,7.7,0.55,-17.16
Cc1ccc(-c2ccc3nn(CC(=O)Nc4c(C)cccc4C)c(=O)n3n2)cc1C,-0.65,-0.71,-7.01
O=C(Cn1nc2c(Sc3ccccc3)nccn2c1=O)Nc1ccc2c(c1)OCCO2,12.02,-0.06,-3.83
CCc1nnc2c(=O)n(CC(=O)Nc3ccc(C#N)cc3)c3ccccc3n12,5.17,10.64,-24.76
